Compounds with a hit are over-represented: about 4.6% of the library has one in this group of screens.
Tau ThT inhib: inhibitors of human tau fibril formation, thioflavin T binding | P10636 | recombinant tau K18 P301L, heparin-induced fibrillization, ThT fluorescence | Potency, µM (titrated, usually from 57.4 µM), for inactives: at the top dose activity, negative = inhibition, usual class: inhibitors | 270,000 tested, 2.1% active; also: potency is read from the fitted curve at half-maximal effect; nearly all actives have a fitted effect of over 55% in size
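Using a mix of unlabeled (15 uM) and Alexa 594-labeled (0.24 uM) tau K18 P301L, heparin-triggered fibrillization over 6 hr at 37 C was scored by ThT fluorescence.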
PNC assembly inh: inhibitors of perinucleolar compartment assembly; activity change (PNC), negative = inhibition, % at 10 µM; 140,000 tested, 3.1% active; AID 2417; PC3M PTB-GFP, PNC prevalence imaging, 16 h; active compounds read low;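 active = readout at or below -70, meaning at least 70% loss of cells showing the perinucleolar compartment, a nuclear body marking cancer cells; inconclusive = readout between -30 and a set limit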;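 also: plate controls were DMSO wells for no effect and camptothecin positive control wells for full effect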
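Read-out is percentage of cells bearing a perinucleolar compartment, from automated 20x imaging of fixed, Hoechst-stained PC3M PTB-GFP cells. Cells were seeded 4 h, then exposed 16 h to compound (23 nl of library stock) in duplicate plates.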
TRb SRC2 PPI: TRbeta-SRC2 interaction inhibition; AID 1469; Potency, µM (highest dose often 106 µM), for inactives: at the highest dose activity change, negative = inhibition, hits mostly inhibitors; P10828; 280,000 tested, 0.065% active; TRbeta-SRC2 peptide binding, fluorescence polarization; receptor liganded with 1 µM T3;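 also: potency is read from the fitted curve at half-maximal effect; plate controls were bound peptide for no effect and peptide without receptor for full effect; nearly all actives have a fitted effect of over 50% in size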
Target sequence (P10828 whole entry, looked up): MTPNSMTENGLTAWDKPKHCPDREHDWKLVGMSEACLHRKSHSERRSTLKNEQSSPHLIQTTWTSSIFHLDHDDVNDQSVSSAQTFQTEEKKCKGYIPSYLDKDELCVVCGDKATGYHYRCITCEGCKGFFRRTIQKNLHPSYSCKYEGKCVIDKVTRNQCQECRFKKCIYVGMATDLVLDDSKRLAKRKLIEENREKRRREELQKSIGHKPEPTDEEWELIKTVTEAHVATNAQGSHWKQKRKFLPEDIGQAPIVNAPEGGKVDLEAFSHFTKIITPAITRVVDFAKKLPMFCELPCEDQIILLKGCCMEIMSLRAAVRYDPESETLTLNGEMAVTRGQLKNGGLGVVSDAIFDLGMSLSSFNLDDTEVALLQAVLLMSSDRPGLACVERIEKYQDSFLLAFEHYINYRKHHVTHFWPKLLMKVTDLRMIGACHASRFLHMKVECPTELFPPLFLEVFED
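Read-out is fluorescence polarization (555 nm excitation, 632 nm emission) of a Texas Red SRC2 coactivator peptide; loss of signal reflects blocked binding to human TRb ligand-binding domain in the presence of 1 uM T3.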
Tau fluor counter: counter-screen for tau fibril formation inhibitors; AID 1463; tau K18 P301L (four-repeat tau fragment) Alexa594 fluorescence, heparin fibrillization; 280,000 tested, 0.93% active; Potency, µM (highest dose often 57.7 µM), for inactives: at the top dose activity change, negative = decrease; also: potency is read from the fitted curve at half-maximal effect; nearly all actives have a fitted effect of over 55% in size
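Human K18 P301L tau (15 uM unlabeled plus 0.24 uM Alexa 594-labeled, final) in 100 mM sodium acetate pH 7 was mixed with compound and 20 uM heparin and incubated 6 hr at 37 C.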
TR SRC2 fluor cs: Texas Red fluorescence interference in TRb-SRC2 counter-screen; TRb/SRC2 Texas Red total fluorescence interference; Potency, µM (series often up to 106 µM), for the others: top-dose fluorescence change, negative = quenching; 280,000 tested, 0.29% active; AID 1479; active = well fitted curve in either direction with a large enough effect; inconclusive = small, poorly fitted or top-dose-only effect; also: potency is read from the fitted curve at half-maximal effect
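Human TRβ ligand-binding domain (0.6 uM) and Texas Red SRC2 peptide (20 nM) in Tris buffer with 1 uM T3 and 5% DMSO were incubated with pinned compound for 5 hr at ambient temperature. Total fluorescence was computed as S + 2P (555/632 nm).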
Tau FP inhib: blocks human tau fibril formation measured by polarization; P10636; K18 P301L tau heparin fibrillization, Alexa594 FP, 6 h; Potency, µM (series often up to 57.7 µM), without a hit: at the top dose activity, negative = inhibition, most hits filed as inhibitors; 280,000 tested, 0.39% active; AID 1468; also: potency is read from the fitted curve at half-maximal effect; nearly all actives have a fitted effect of over 55% in size
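Steps: dispense K18 P301L tau (15 uM plus 0.24 uM Alexa 594 tracer, final) in pH 7 sodium acetate; add compound; add heparin (20 uM final); incubate 6 hr, 37 C; add ThT (30 uM final); after 1 hr ambient, read FP.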
An asterisk follows results filed as active; [ ] = dose if it differs, or a comment. Unless noted, calls follow the shape of the dose curve; as a rule, active = well fitted curve in the direction sought with a large enough effect; inconclusive = small, poorly fitted or top-dose-only effect, or another doubt; inactive = no such curve, though single readings can be large; an effect the other way counts as inactive or inconclusive. Unless noted, % is scaled to controls: 0 for no effect and ±100 for the full control effect.

Screening C=CCNC(=O)Nc1ccc(F)cc1F returned Tau ThT inhib 6.7%, TRb SRC2 PPI -9.6%, Tau fluor counter -1.1%, TR SRC2 fluor cs -4.3% and Tau FP inhib -9.2%.
Screening CC(C)=CCC/C(C)=C/C=C/C(C)=C/C=C/C(C)=C/C=C/C=C(C)/C=C/C=C(C)/C=C/C=C(\C)CCC=C(C)C returned TRb SRC2 PPI -0.4% and TR SRC2 fluor cs 0.0%.
For CCOC(=O)c1c(C(F)(F)C(F)(F)C(F)(F)C(F)(F)F)n[nH]c1C the results were Tau ThT inhib 0.9%, PNC assembly inh inconclusive, TRb SRC2 PPI 10.0%, Tau fluor counter 4.5%, TR SRC2 fluor cs -4.0% and Tau FP inhib 14.1µM*.
For N#CC(c1nc2ccccc2nc1N1CCOCC1)S(=O)(=O)c1ccccc1 (stereo not drawn) the results were Tau ThT inhib -17.8%, TRb SRC2 PPI 7.7%, Tau fluor counter -21.3%, TR SRC2 fluor cs -2.4% and Tau FP inhib -3.1%.
Screening CC(=O)c1cc(NC(=O)c2cccc(C(F)(F)F)c2)c(=O)oc1/C=C/N(C)C returned Tau ThT inhib inconclusive, PNC assembly inh 55.6, TRb SRC2 PPI -3.0%, Tau fluor counter -5.5%, TR SRC2 fluor cs 0.5% and Tau FP inhib -2.0%.
For Cc1cccc(OC(C)c2ccnc3nc(/N=C/N(C)C)nn23)c1 (stereo not drawn) the results were Tau ThT inhib 4.2%, PNC assembly inh inconclusive, TRb SRC2 PPI 2.7%, Tau fluor counter -1.4%, TR SRC2 fluor cs 2.2% and Tau FP inhib 5.0%.
`CCN(CC)C(=O)Cn1c(=O)n(CCCCCC(=O)Nc2ccccc2)c(=O)c2sccc21` gave Tau ThT inhib -3.8%, PNC assembly inh -113.0*, TRb SRC2 PPI -2.6%, Tau fluor counter -9.6%, TR SRC2 fluor cs 2.0% and Tau FP inhib -6.8%.
For Cc1ccc(NC(=O)C2CCCN(c3nnc(-n4c(C)ccc4C)s3)C2)cc1Cl (stereo not drawn) the results were Tau ThT inhib -15.2%, TRb SRC2 PPI -5.2%, Tau fluor counter -27.5%, TR SRC2 fluor cs -2.2% and Tau FP inhib inconclusive.
For O=C(Nc1cccc(S(=O)(=O)N2CCOCC2)c1)c1cn(-c2ccccc2)nc1-c1ccccc1 the results were Tau ThT inhib 6.2%, PNC assembly inh -24.4, TRb SRC2 PPI 0.6%, Tau fluor counter inconclusive, TR SRC2 fluor cs 0.1% and Tau FP inhib 25.1µM*.
Screening COC(=O)CCCCCN1C(=O)NC(c2ccccc2)C(C(=O)OCc2ccccc2)=C1C (stereo not drawn) returned Tau ThT inhib inconclusive, PNC assembly inh -92.3*, TRb SRC2 PPI -5.8%, Tau fluor counter -5.4%, TR SRC2 fluor cs 0.0% and Tau FP inhib 21.0%.
For O=[N+]([O-])c1ccc(Nc2c3ccccc3nc3ccccc23)cc1 the results were Tau ThT inhib 10µM*, TRb SRC2 PPI 2.4%, Tau fluor counter 11.2µM*[quencher], TR SRC2 fluor cs -1.7% and Tau FP inhib inconclusive.
Screening CC(C)c1nc(N2CCN(C(=O)c3ccco3)CC2)c2c3c(sc2n1)CCCC3 returned Tau ThT inhib inconclusive, PNC assembly inh -15.8, TRb SRC2 PPI -8.7%, Tau fluor counter -9.4%, TR SRC2 fluor cs -0.3% and Tau FP inhib inconclusive.
CC(=O)Nc1cccc(-c2nnc(SCC(=O)c3cc([N+](=O)[O-])ccc3Br)o2)c1 was read as Tau ThT inhib inconclusive, TRb SRC2 PPI 11.0%, Tau fluor counter 14.1µM*[quencher], TR SRC2 fluor cs -13.3% and Tau FP inhib -19.3%.
CC(C)(C)NC(=S)NNC(=O)c1ccncc1 was read as Tau ThT inhib -1.4%, PNC assembly inh -113.8*, TRb SRC2 PPI 1.1%, Tau fluor counter -2.5%, TR SRC2 fluor cs -1.2% and Tau FP inhib 2.4%.
For O=c1cc(-c2ccccc2)[nH]c2ccccc12 the results were Tau ThT inhib -10.3%, PNC assembly inh inconclusive, TRb SRC2 PPI -1.9%, Tau fluor counter -6.8%, TR SRC2 fluor cs -1.4% and Tau FP inhib -5.1%.
